Many of the other results were omitted from the sample, so hits are more common in it than they were.
IL1B secr inh: inhibitors of inflammasome signaling (IL-1 beta secretion); THP-1 LPS/ATP IL-1B secretion, AlphaLISA, 16 h; stronger effect = lower value; 360,000 compounds, 4.7% hits; activity change, % at 57.5 µM; AID 743279; in the data active = activity change below about -50%; inconclusive = mostly about -30% to -49%
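Secreted IL-1B measured by AlphaLISA bead assay after 16 h compound exposure of THP-1 cells; compounds (final up to 57.5 uM) added 1 h before LPS (250 ng/mL) and ATP (1.25 mM) stimulation; lower signal means less secretion.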
HT1080 IDH1KD tx: toxicity to HT-1080 IDH1 knockdown cells (counter line); Potency, µM (top dose mostly 46.1 µM), inactives show top-dose activity, negative = toxicity, hits mostly cytotoxic; AID 686971; HT-1080 IDH1 knockdown viability, ATP luminescence, 48 h; 360,000 compounds, 2% hits;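 also: potency is read from the fitted curve at half-maximal effect; 0% = DMSO wells and -100% = cell-free medium wells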
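IDH1KD HT-1080 cells, 750/well, RPMI + 5% FBS; compound pinned after 2 h settling; 48 h, 37 °C; CellTiter-Glo luminescence; % activity normalised to DMSO and no-cell wells; curves fitted, classed by r2 and efficacy.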
DT40 TDP1 CPT: DT40-hTDP1 cell growth loss with CPT; chicken DT40 Tdp1-/-;hTDP1 cells + 20 nM CPT, ATP luminescence, 48 h; Potency, µM (top dose mostly 46.2 µM), inactives show at the top dose activity change, negative = growth inhibition, most hits filed as inhibitors; 420,000 compounds, 12% hits; AID 686979; also: potency is read from the fitted curve at half-maximal effect; nearly all actives have a fitted effect of over 55% in size
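Cell growth measured by CellTiter-Glo luminescence after a minimum 48 h, 37 C compound exposure with 20 nM CPT in Tdp1-knockout DT40 cells stably expressing hTDP1, seeded 400/well; qHTS titration format.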
DT40 TDP1 no CPT: qHTS for Inhibitors of human tyrosyl-DNA phosphodiesterase 1 (TDP1): qHTS in cells in absence of CPT; 420,000 compounds, 15% hits; Potency, µM (titrated, usually from 46.2 µM), inactives show top-dose activity change, negative = growth inhibition, actives largely listed as inhibitors; DT40 Tdp1-/- hTDP1 cells, no CPT, ATP luminescence, 48 h; also: potency is read from the fitted curve at half-maximal effect; nearly all actives have a fitted effect of over 55% in size
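No-CPT arm: Tdp1-/-;hTDP1 DT40 cells (400/well) plus compounds, incubated ≥48 hr at 37 °C. Readout CellTiter-Glo luminescence.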
12-LOX inh: blocks human arachidonate 12S-lipoxygenase. P18054. purified 12hLO, xylenol orange hydroperoxide absorbance. Potency, µM (doses to about 108 µM), inactives show top-dose activity change, negative = inhibition, usual class: inhibitors. 580,000 compounds, 1.1% hits; also: potency is read from the fitted curve at half-maximal effect
Target sequence (P18054 whole entry, looked up): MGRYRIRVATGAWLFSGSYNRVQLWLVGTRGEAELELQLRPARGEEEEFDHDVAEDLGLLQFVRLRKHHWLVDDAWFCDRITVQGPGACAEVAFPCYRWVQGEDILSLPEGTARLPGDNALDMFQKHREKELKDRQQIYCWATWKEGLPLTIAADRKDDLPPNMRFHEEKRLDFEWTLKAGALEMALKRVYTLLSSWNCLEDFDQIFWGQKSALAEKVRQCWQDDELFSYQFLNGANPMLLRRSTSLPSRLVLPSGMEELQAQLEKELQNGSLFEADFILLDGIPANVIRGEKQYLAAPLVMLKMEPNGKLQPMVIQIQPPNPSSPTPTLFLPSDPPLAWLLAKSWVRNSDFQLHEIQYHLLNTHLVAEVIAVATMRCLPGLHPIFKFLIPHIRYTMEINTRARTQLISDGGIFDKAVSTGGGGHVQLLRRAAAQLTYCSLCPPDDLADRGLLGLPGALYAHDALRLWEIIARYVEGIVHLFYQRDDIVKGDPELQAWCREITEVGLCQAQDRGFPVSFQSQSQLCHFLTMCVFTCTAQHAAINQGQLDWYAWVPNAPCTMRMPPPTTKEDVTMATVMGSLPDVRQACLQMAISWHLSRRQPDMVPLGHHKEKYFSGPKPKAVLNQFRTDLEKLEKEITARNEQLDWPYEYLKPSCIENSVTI
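Hydroperoxide product was detected by ferrous iron/xylenol orange as the 573 to 405 nm absorbance ratio. Arachidonic acid at 40 uM (final) was turned over for 30 min at room temperature by 150 nM human 12hLO, pH 7.0 Hepes buffer, after 15 min compound preincubation.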
HT1080-NT tox: kills 2HG-producing HT-1080-NT fibrosarcoma cells; HT-1080-NT fibrosarcoma viability, CellTiter-Glo ATP luminescence, 48 h; Potency, µM (highest dose often 46.1 µM), for the others: top-dose activity, negative = less viability, hits mostly cytotoxic; 360,000 compounds, 1.6% hits;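 also: NT is the 2HG producing partner of a matched IDH1 knockdown line; potency is read from the fitted curve at half-maximal effect; 0% = DMSO-treated cells and -100% = media-only wells without cells; nearly all actives have a fitted effect of over 55% in size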
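Compounds were tested in concentration-response format on HT-1080-NT cells for 48 hours at 37 degrees C. Cell viability came from CellTiter-Glo luminescence; curves were classified by r2, response magnitude and activity.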
Numbers without * were called inactive; ? = inconclusive; . = not tested or not shown; ! = not active in a repeat; [ ] = remark or other dose. Unless noted, calls follow the shape of the dose curve; as a rule, active = well fitted curve in the direction sought with a large enough effect; inconclusive = small, poorly fitted or top-dose-only effect, or another doubt; inactive = no such curve, though single readings can be large; an effect the other way counts as inactive or inconclusive. Unless noted, % is scaled to controls: 0 for no effect and ±100 for the full control effect.

SMILES	IL1B secr inh	HT1080 IDH1KD tx	DT40 TDP1 CPT	DT40 TDP1 no CPT	12-LOX inh	HT1080-NT tox
CCOc1ccccc1N(C(=O)c1snc(C(N)=O)c1N)C(C(=O)NCc1ccccc1)c1ccc(O)cc1 (stereo unspecified)	-67.4*	?	23.1µM*	?	0.5%	-29.3%
O=C(c1ccccc1)C(CCc1ccccn1)CCc1ccccn1	-15.9	-2.6%	?	16.4µM*	-5.8%	-2.2%
CC1=C(C(=O)N(C(C)C)C(C)C)CC(CC(=O)NCCCCc2ccccc2)C(=O)N1Cc1ccc(F)cc1 (stereo unspecified)	-56.0*	?	?	?	-20.7%	?
COc1cnc(-c2ccccc2)nc1Oc1ccccc1C	12.2	-4.0%	?	?	?	-0.3%
Cc1cc(C2CCCN2C(=O)c2ccc(F)cc2F)on1 (stereo unspecified)	.	.	.	.	49.3%	.
O=c1c2cnc3ncnn3c2ccn1CCc1c[nH]c2ccccc12	.	.	.	.	-1.4%	.
COc1ccccc1OCC(=O)NCC1CCCN(C(=O)c2ccccc2C(C)=O)C1 (stereo unspecified)	-6.7	13.7%	7.6%	3.0%	4.7%	5.6%
COc1ccc(NS(=O)(=O)c2ccc3[nH]c4c(c3c2)CCCCCC4)cc1	.	.	?	?	-22.8%	.
CCc1cc(=O)n(CC(=O)Nc2cccc(NC(C)=O)c2)c(-n2nc(C)cc2C)n1	.	.	.	.	5.6%	.
CCN(c1ccccc1)S(=O)(=O)c1cc(C(=O)Nc2cccc(Cl)c2)ccc1F	-10.0	?	?	?	13.1%	?
O=C1CC(N2C(=O)/C(=C/C=C/c3ccccc3)SC2=S)C(=O)N1c1ccccc1 (stereo unspecified)	?	9.8%	13µM*	13µM*	-20.9%	0.9%
O=[N+]([O-])c1cccc(/C=N/N=C(c2ccccc2)c2ccccc2)c1	.	.	.	.	3.7%	.
Cc1cc(=O)n(CC(=O)Nc2cccc(F)c2)c(-c2ccccc2)n1	.	.	.	.	6.0%	.
OC(CN1C2=NCCCN2c2ccccc21)c1ccc(Cl)cc1 (stereo unspecified)	-8.3	?	?	18.4µM*	-8.1%	?
O=C(Cc1ccc([N+](=O)[O-])cc1)NCc1ccccn1	26.5	-0.5%	4.61µM*	2.91µM*	7.2%	13.1%
Nc1nc(COC(=O)c2ccccc2Cl)nc2ccccc12	.	.	.	.	-0.7%	.
Cc1cc(C)c(NC(=O)Cn2c(=O)n(CCC(=O)N3CCc4ccccc4C3)c(=O)c3ccccc32)c(C)c1	.	.	13µM*	0.517µM*	-10.7%	.
CC[C@]12c3[nH]c4cc(-c5ccco5)ccc4c3CCN1C(=O)[C@@H](CC(=O)NCC13CC4CC(CC(C4)C1)C3)C[C@@H]2C(=O)N1CCN(C(=O)C2CC2)CC1	?	?	?	23.1µM*	-17.4%	-21.8%
O=C(C(Cl)Cl)N1c2ccccc2OCC1c1ccccc1 (stereo unspecified)	-8.8	-19.0%	18.4µM*	14.6µM*	0.0%	-10.5%
COc1cccc(C(C)NC(=S)NCc2ccc(Cl)cc2)c1 (stereo unspecified)	15.0	3.7%	15.8%	-22.1%	-20.2%	4.4%
CCOC(=O)/C(C#N)=C/c1c(N2CCCCCC2)nc2ccccn2c1=O	4.0	-2.3%	?	20.6µM*	0.0%	-0.5%
COc1ccc(-c2cc(C(=O)Oc3ccccc3)c3cc(C)ccc3n2)cc1	.	.	?	5.17µM*	-22.3%	.
COc1ccc(-c2cc(C(=O)NCCc3cnc[nH]3)c3c(c2)N(C)CCO3)cc1OC	.	.	.	.	7.2%[176 µM]	.
CN1CCN(C2=Cc3ccccc3Sc3cc(F)ccc32)CC1	?	?	?	22.4µM*	?	15.8µM*
CCN(CC(=O)Nc1ccc(NC(C)=O)cc1)C(=O)c1ccccc1CCc1ccccc1	-11.8	-11.9%	?	?	-2.2%	-6.7%
SMILES	IL1B secr inh	HT1080 IDH1KD tx	DT40 TDP1 CPT	DT40 TDP1 no CPT	12-LOX inh	HT1080-NT tox
S=C(NCCc1ccccc1)NC1CCCCCC1	5.9	-23.5%	18.4µM*	?	?	-8.3%
COc1ccc(OC)c(CN2C[C@@H]3C(=O)N(CCCN4CCCC4=O)C(=O)[C@@H]3C2)c1	.	.	.	.	76.7%	.
O=S(=O)(c1ccccc1)N1CCCC(Cn2c(C3CC3)nc3cccnc32)C1 (stereo unspecified)	.	.	.	.	6.2%	.
O=C(Cc1n[nH]c(=O)c2ccccc12)OCC(=O)c1ccc2c(c1)OCCO2	64.2	8.2µM*	0.92µM*	1.3µM*	0.0%	?
Cc1nccc(-c2cc(-c3ccc(Cl)cc3Cl)no2)n1	-3.3	9.3%	1.4%	-6.3%	-15.8%	13.3%
CC(C)(C)c1ccc(C(=O)NNc2ccc(F)cc2F)cc1	-10.7	-23.1%	-10.9%	-18.9%	?	-19.5%
O=C(Nc1ccc2c(c1)CCC2)C1(c2cccc(F)c2)CCC1	.	.	.	.	45.8%	.
O=C(NCc1ccc(F)c(F)c1)C1Cc2c(-c3ccc4c(c3)OCO4)ccnc2O1 (stereo unspecified)	0.0	?	2.31µM*	2.91µM*	-0.7%	?
O=C(c1ccc(-c2nnc(-c3ccccc3)o2)cc1)N1CCCCCC1	-6.0	-3.6%	10µM*	17.8µM*	0.0%[57.4 µM]	1.5%
CC1CC(C)CN(C(=O)c2ccc3ccccc3c2)C1 (stereo unspecified)	-50.9*	13.4%	?	?	-9.8%	8.0%
COc1cc2c(cc1OC)CN(C(=O)c1cccc(S(=O)(=O)N3CCc4ccccc43)c1)CC2	?	-28.7%	20.6µM*	16.4µM*	3.7%	-1.6%
